Test results from PubChem BioAssay AID504684 (Southern Research Specialized Biocontainment Screening …, 2011).
Entries with a potency or affinity are not part of this list. Values without a mark were called inactive. No rule for the calls is given here.

Assay: Vero cell cytotoxicity, cytotoxicity control for M. tuberculosis inhibitor project, purified and synthesized samples, set 3 (AID 504684)
Settings: series mostly up to 100 µM; viability: at the top concentration

Structure (SMILES)	viability
CC(=NCc1ccc2c(c1)OCO2)C1=C(O)c2ccccc2C1=O	89.5%
Cc1[nH]c(=S)[nH]c(=O)c1C	92.6%
COc1cc(NC(=O)C/C(C)=N/NC(=O)c2ccccn2)c(OC)cc1Cl	98.9%
O=C(CSc1nccc(=O)[nH]1)Nc1ccc(N2CCOCC2)cc1	103%
Cc1cc(=O)[nH]c(=S)[nH]1	94.2%
CCOC1OC(=O)C(Cl)=C1Nc1ccccc1C (stereo not drawn)	85%
CCOC(=O)CSc1nc(C)c(C)c(=O)[nH]1	100%
COC(=O)C(C)Oc1ccc(-c2nccc(-c3ccccn3)n2)cc1 (stereo not drawn)	82%
Cc1nc(SCC(N)=O)[nH]c(=O)c1C	93.2%
CCOC(=O)COc1ccc(/C=C2\NC(=S)N(CC)C2=O)cc1	86.3%
CCOC(=O)COn1c2c(c3c4no[n+]([O-])c4ccc31)CCCC2	93.2%
CC[N+](C)(CC)CCCCOc1ccc2c(c1)C(=O)c1cc(OCCCC[N+](C)(CC)CC)ccc1-2	87.1%
Cc1cc(=O)[nH]c(SCC(=O)Nc2ccccc2)n1	87.8%
COC(=O)C1CC(=O)N(c2ccc(OCc3ccccc3Cl)cc2)C1 (stereo not drawn)	79.3%
COC(=O)C(C)Oc1ccc(Cc2ncc(C(F)(F)F)cc2Cl)cc1 (stereo not drawn)	83.6%
O=C(CSc1nc2ccccc2c(=O)[nH]1)NC1CCCCC1	94%
Cc1ccc(NC(=O)COC(=O)CCc2c[nH]c3ccccc23)cc1[N+](=O)[O-]	79.8%
CCSc1nc(C)c(C)c(=O)[nH]1	101%
O=C(CSc1ncccn1)NC1CCCCC1	80.4%
Cc1c[nH]c(=S)[nH]c1=O	80.5%
O=C(CSc1ccccn1)NC1CCCCC1	80.4%
O=C(CSc1nc(O)cc(=O)[nH]1)Nc1ccccc1	91.6%
Cc1nc(SCC(=O)NC2CCCCC2)[nH]c(=O)c1C	84.1%
